For 56 molecules, activation results are on record in PubChem BioAssay AID493084 (National Center for Advancing Translational Sciences (NCATS), 2011).

Structures are written as SMILES. “And” between values parts separate entries of the source, which are not always exact repeats. Identical values can stand only once. Among all 360,000 compounds or so, about 650 (0.18%) were called active. The entries come from a sample that favours actives as a whole. Unmarked numbers belong to inactive results. Cut-off read from the data, not from the text of the source: active = activation above about 30%; inactive = the rest.

The target in the assay is Thyrotropin-releasing hormone receptor (Homo sapiens) (UniProt P34981). Description: qHTS for Small Molecule Agonists and Allosteric Enhancers of Human TRH Receptor: Primary Screen for Agonists. Note: 0% is about no effect. The note with it: TRHR cells, calcium flux fluo-8, FDSS agonist mode; at 2 µM; hits give high values. The text has this: NIH Chemical Genomics Center [NCGC] NIH Molecular Libraries Probe Centers Network [MLPCN] MLPCN Grant: MH089816-01 Assay Submitter (PI): Marvin Gershengorn This project aims to identify small drug-like molecules that activate (agonists) the thyrotropin releasing hormone (TRH) receptor (TRHR) or enhance its TRH-stimulated activity (allosteric enhancers). TRHR, a drug-accessible cell surface receptor expressed in specific brain regions, and its ligand TRH have been implicated in several central nervous system disorders, including depression and anxiety. Small molecule TRHR agonists or allosteric enhancers that are metabolically stable and able to cross the blood-brain barrier might serve as probes to elucidate the roles of brain TRH receptors in animal models, and might be valuable as lead compounds for the development of drugs to treat patients with central nervous system disorders. Upon TRHR-Gq activation in TRHR cells, intracellular calcium is released from stores in the endoplasmic reticulum. […] This primary screen measures compound-induced activation of calcium release.
Sequence of Thyrotropin-releasing hormone receptor (Homo sapiens) (P34981 whole entry, looked up): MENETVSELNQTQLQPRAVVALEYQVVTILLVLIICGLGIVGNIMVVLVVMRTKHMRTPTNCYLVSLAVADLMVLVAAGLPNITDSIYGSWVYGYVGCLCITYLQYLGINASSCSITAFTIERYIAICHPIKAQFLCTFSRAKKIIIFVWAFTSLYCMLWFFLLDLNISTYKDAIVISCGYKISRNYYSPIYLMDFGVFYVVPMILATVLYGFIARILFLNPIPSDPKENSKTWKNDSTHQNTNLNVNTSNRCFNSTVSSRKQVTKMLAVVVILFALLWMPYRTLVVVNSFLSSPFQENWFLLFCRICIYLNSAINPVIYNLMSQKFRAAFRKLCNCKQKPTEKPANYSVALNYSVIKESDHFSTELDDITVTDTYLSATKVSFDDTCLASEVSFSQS
For the HTS assay freshly prepared cells are plated at a density of 2000/well in 3 ul of complete DMEM medium containing 10% serum in 1536-well plates and cultured over night at 37 C in a humidified incubator with 5% CO2. The next day, 2 ul of a no wash calcium dye (ABD Bioquest) was added to the cells and plates were incubated at room temperature for 1 hour. For the assay, assay plates were loaded into the FDSS kinetic plate reader. A 10 cycle (1 second/cycle) baseline measurement is taken and then the FDSS online 1536 pintool delivers 23 nl of compound library (as well as TRH controls) to the plate. The plate is measured for kinetically at 1 cycle/sec for 180 seconds and is considered to be the agonist portion of the assay (eg, compounds which activate a positive calcium response during this portion are flagged as potential agonists). Following the 180 second read, 1 ul of either an EC20 (positive modulation assay) is delivered by an onboard pipette head. Measurements are taken kinetically for an additional 180 seconds. TRHR FDSS Screening Protocol 1. Reagent, 3 uL 2000 cells/well 1536 TC treated Black plate in media containing 10% FCS 2. Time, 18 hours, 33.5C 5% CO2 (cells grown at 37C) 3. Reagent, 2 uL ABD fluo-8 Ca dye 4. Time, 30 min-1.5hrs hours, Room temp (6 plates/batch) 5. Detector, EX 480/EM 530C, FDSS 10 cycles baseline (1sec/cycle) 6. Compound, 23 nL of stock solution from library 7. Detector, EX 480/EM 530C, FDSS […] (1sec/cycle) Agonist mode 8. Compound, 1 ul EC20 of TRH made up in HEPES HBSS, 10 nM final 9. Detector, EX 480/EM 530C, FDSS 100 cycles (1sec/cycle) Potentiator mode
For the molecule `COc1ccc(CCNC(=O)Cn2c(=O)n(-c3ccccc3)c(=O)c3c(C)c(C)sc32)cc1OC`, the activation is -1.42%.
As for `O=C(/C=C/c1ccc(N2CCOCC2)cc1)c1ccccc1`, the figure is 42.4% (active).
As for `CCc1ccccc1NC(=O)CCOc1ccccc1`, the figure is 0.744% and -1.55%; as for `Cc1ccc(C)c(Cn2c(=O)n(CCC(=O)NCc3ccc4c(c3)OCO4)c(=O)c3sccc32)c1`, -0.659%.
As for `O=C(CCSCc1cccc(F)c1)NCc1ccccc1`, the figure is -0.592%.
As for `COc1ccccc1-n1c(-c2ccc(C)cc2)cn2c3c(=O)n(C)c(=O)n(C)c3nc12`, the activation is 0.636%.
As for `COc1ccccc1NC(=O)CSc1oc(-c2ccco2)nc1S(=O)(=O)c1ccc(Br)cc1`, the activation was -0.526%.
As for `COc1ccc(CCNC(=O)CCCCn2c(=O)c3ccccc3n(Cc3ccccc3)c2=O)cc1OC`, the figure is -0.65%; as for `COc1cccc(C(=O)NC2CCN(C#N)CC2)c1`, 0.979%.
As for `COc1ccc(-c2onc(C)c2C)cc1S(=O)(=O)NCC1CCN(Cc2cccc(F)c2)CC1`, the figure is -0.0549%; as for `COc1cc(/C=C(\C#N)c2nc3c(s2)CC(C)CC3)ccc1O` (stereo unspecified), 38.3% (active); as for `Cc1ccc(C(=O)NC2CCN(C#N)CC2)cc1`, 0.438%.
As for `Cc1ccc(C2C3=C(Nc4[nH]n(-c5ccccc5)c(=O)c42)c2ccccc2C3=O)cc1` (stereo unspecified), the figure is -0.291%; as for `CCOc1cc(/C=C(\C#N)c2nc(-c3cccs3)c(NC(C)=O)s2)ccc1O`, 37.3% (active).
For the molecule `O=C(Cn1cnc2c(oc3ccccc32)c1=O)Nc1ccc(OC(F)(F)F)cc1`, the activation was 0.788%.
As to `O=C(NCc1nnc(C(=O)Nc2ccc(C(F)(F)F)cc2Cl)o1)c1ccccc1`, the activation was -2.31%.
For the molecule `Cc1cc2c(s1)c1cnn(Cc3cc(F)c(Cl)cc3Cl)c(=O)c1n2C`, the activation was 0.185%.
As for `N#Cc1nc(Nc2cccc(Cl)c2)nc(NC2CCCC2)n1`, the figure is -2.51%; as for `CCC(=O)Nc1ccc(C)cc1-c1nc2ccccc2n(Cc2ccccc2)c1=O`, 0.131%.
For the molecule `COc1cccc(C(=O)Nc2ccc(-c3cc(C(F)(F)F)nn3-c3ccccc3)cc2)c1`, the activation is 1.81%.
With `O=C1NC(=O)C2C1C(c1ccc([N+](=O)[O-])cc1)=NN2Cc1ccccc1` (stereo unspecified) the figure was 34% (active).
As for `O=C(Cn1nc(Cc2cccnc2)c2ccccc2c1=O)N1CCN(c2ccccc2F)CC1`, the figure is -1.92%; as for `O=C(CC(NCc1cccnc1)C(=O)O)Nc1ccc(O)cc1` (stereo unspecified), 0.363%; as for `COc1ccc(-n2ccn(CC(=O)Nc3ccc(C)c(C)c3)c(=O)c2=O)cc1OC`, 0.851%.
`COc1cccc(NC(=O)Nc2ccc3c(c2)N(C)C(=O)c2ccccc2S3)c1`: the activation was -0.213%.
Consider `CCOC(=O)c1[nH]c2ccc(C)cc2c1N=C(C)N(C)C`, for which the activation was 32.1% (active).
Take `N#Cc1nc(/C=C/c2ccc(F)cc2)oc1NC1CCCCC1`: the activation was 0.903%.
On to `CCOc1cc(-c2nnc(SCC(=O)NC3CCCC3)nc2-c2ccc(OC)c(OCC)c2)ccc1OC`, for which the activation is 0.306%.
With `O=S(=O)(c1ccc(Br)cc1)c1nnn2c1nc(NC1CCCCCC1)c1sccc12` the figure was -0.704%; with `Cc1ccc2nc(/C(C#N)=C/c3ccc(-c4ccc(C(=O)OC(C)C)cc4)o3)[nH]c2c1`, 69.6% (active).
On to `CCCCOc1ccc(CNC(=O)c2ccc3c(c2)N(C)C(=O)C2CCCCN32)cc1` (stereo unspecified), for which the activation is -0.251%.
For the molecule `Cn1ccc2cc(S(=O)(=O)N3CCCC(C(=O)NCc4ccccc4F)C3)ccc21` (stereo unspecified), the activation is -0.718%.
With `CC1(C(=O)NCCc2c[nH]c3ccccc23)C=CC2(CCCCC2)N1C(=O)c1ccccc1` (stereo unspecified) the figure was 0.212%; with `CCN1/C(=C\c2ccc3ccccc3[n+]2CC)Sc2cc(C)ccc21`, 34.6% (active); with `Cc1nn(C(C)C(=O)NCCc2ccccc2)c(=O)c2c1sc1ccccc12` (stereo unspecified), -0.291%.
With `CC(=O)Nc1ccc(NC(=O)[C@@H](NC(=O)c2cccc(C)c2)C(C)C)cc1` the figure was 0.205%; with `O=S(=O)(c1ccc2c(c1)OCCO2)N1CCN(S(=O)(=O)c2cc(F)ccc2F)CC1`, -0.372%; with `Cc1ccccc1NC(=O)CN1C(=O)C(C)(C)c2ccccc21`, 0.364%.
With `CCc1ccc(-n2nnc(-c3nc(-c4ccccc4)no3)c2C)cc1` the figure was 0.119%.
As for `CCOC(=O)C1CCN(C(c2ccc(F)cc2)c2sc3nc(-c4ccco4)nn3c2O)CC1` (stereo unspecified), the activation was 0.0847%.
Consider `Cn1c(=O)c2c(nc(SCC(=O)Nc3ccc(F)cc3)n2Cc2ccccc2)n(C)c1=O`, for which the activation is -1.27%.
As for `CCOC(=O)C1CCCN(S(=O)(=O)c2cc(-c3cc(C)no3)ccc2OC)C1` (stereo unspecified), the figure is -0.0318%.
As for `COC(=O)c1ccccc1NC(=O)c1ccc(C#N)cc1`, the figure is 0.34%; as for `COCCn1c(CCC(=O)Nc2cc(C)ccc2C)nc2cccnc21`, -1.95%; as for `Cn1c(=O)[nH]c(=O)c2c1[nH]c(=S)n2Cc1ccccc1`, 0.0169%.
As for `O=C(NCCCCc1ccccc1)C1CC(c2ccc([N+](=O)[O-])cc2)=NO1` (stereo unspecified), the figure is -1.16%; as for `C=CCSc1nnc(N2C(=O)C(O)=C(C(=O)c3ccco3)C2c2ccc(F)cc2)s1` (stereo unspecified), 48.4% (active); as for `CCOc1cc(/C=C(/C#N)c2ccc(Cl)cc2)cc(Cl)c1OCC(=O)O`, -0.184%.
In the case of `CCc1ccc(S(=O)(=O)n2ccnc2)cc1`, the activation is 0.631%.
Take `Cc1ccc(CNC(=O)CCNS(=O)(=O)c2ccc3c(c2)oc(=O)n3C)cc1`: the activation is -0.309%.
Regarding `CC(C)CNc1ncnc2c1nnn2C`, the activation was -0.593%.
For `CCc1ccccc1NC(=O)c1sc2nc3c(cc2c1N)CN(Cc1ccccc1)CC3`, the activation is 0.215%.
As for `COc1ccccc1CNC(=O)NCc1noc2ccc(C)cc12`, the figure is -0.0554%; as for `CCc1cccc(NC(=O)CN(c2ccc(C)c(C)c2)S(=O)(=O)c2ccsc2C(=O)OC)c1`, 0.768%; as for `Cc1ccc(S(=O)(=O)c2cn(Cc3ccccc3)c3cc(N4CCCC4)c(F)cc3c2=O)c(C)c1`, 0.661%.
As for `C=CCC1=C/C(=C\c2c(N)n3nc(CC(=O)N4CCOCC4)sc3nc2=O)C=C(OC)C1=O`, the figure is 162% (active).
